Assay outcomes from PubChem BioAssay.
DAX1 inh-1: inhibits human nuclear receptor DAX1 | AID 504766 | HEK293 Gal4-DAX1 luciferase reporter, luminescence | 340,000 tested, 0.99% active | inhibition, % at 6.75 µM;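 active = inhibition above the mean over all tested compounds plus 3 SD, cut at about 4.2% in these data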;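 note: 0% = DAX1-transfected cells with DMSO and 100% = empty-vector control cells with DMSO; inhibition shows as a rise in luminescence from relieved DAX1 repression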
Target sequence (P51843 207-470 limits assumed): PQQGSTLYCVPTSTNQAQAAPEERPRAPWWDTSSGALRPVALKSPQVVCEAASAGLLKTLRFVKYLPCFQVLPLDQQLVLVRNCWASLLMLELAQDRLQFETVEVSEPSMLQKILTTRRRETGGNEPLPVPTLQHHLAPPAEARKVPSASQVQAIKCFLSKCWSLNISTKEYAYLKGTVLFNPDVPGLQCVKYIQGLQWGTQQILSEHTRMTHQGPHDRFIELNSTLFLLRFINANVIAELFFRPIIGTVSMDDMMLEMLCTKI
hgDAF12 agonist: activates the H. glycines DAF-12 receptor ligand-binding domain | activation, % at 6.8 µM | 370,000 tested, 1.8% active | HEK293 GAL4-hgDAF12 UAS-luciferase reporter, agonist luminescence; normalized to butyrate control;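 active = activation above a cutoff set at the mean of all screened compounds plus 3 SD, cut at about 10% in these data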;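 note: 0% = DMSO wells and 100% = sodium butyrate wells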
ssDAF-12 act: S. stercoralis DAF-12 activation, primary screen. AID 652126. activation, % at 6.8 µM. 370,000 tested, 1% active. HEK293 ssDAF-12/GRIP1 lit1-tk-luc reporter, luminescence; % of 3 µM dafachronic acid response;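 active = activation above the mean over all tested compounds plus 3 SD, cut at about 0.9% in these data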;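 note: 0% = DMSO-only wells and 100% = 3 µM delta7-dafachronic acid wells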
SMARCA2 act: increases SMARCA2 function in MMTV reporter cells; MG213 cells, MMTV-luciferase reporter, dexamethasone, overnight; activation, % at 9.1 µM; 370,000 tested, 1% active; AID 652017; in the data active = activation above about 7.8%;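 note: 0% = vehicle wells and 100% = reference activator wells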
hcDAF-12 act: H. contortus DAF-12 activation, primary screen | HEK293 hcDAF-12 lit1-tk-luc reporter, luminescence; 0% DMSO, 100% Δ7-dafachronic acid | activation, % at 6.8 µM | 370,000 tested, 1.4% active | AID 652067;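 active = activation above the mean of all tested compounds plus 3 SD, cut at about 5.5% in these data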;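 note: 100% = response to 3 µM Δ7-dafachronic acid high control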
DAX1 inh-2: blocks DAX1 repression of SF-1 activated StAR promoter | 370,000 tested, 1.1% active | AID 652010 | HEK293T StAR-luciferase reporter, SF-1/DAX-1 repression relief | inhibition, % at 6.8 µM;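 active = inhibition above the mean over all tested compounds plus 3 SD, cut at about 3.6% in these data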;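 note: 0% = DAX-1 cells with DMSO and 100% = cells lacking DAX-1 with DMSO; higher inhibition means more luminescence from relief of DAX-1 repression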
LXRb hcDAF ctr: counter-screen for hcDAF-12 agonists: agonists of human LXR-beta; shares compounds with hcDAF-12 act; HEK293 Gal4-LXR tk-luc reporter, luminescence, 24 h; normalized: DMSO 0%, positive control 100%; activation, % at 6.8 µM; 3,400 tested, under 10 active; AID 743027;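 active = mean percent activation of the reporter above a cutoff set as the average over tested compounds plus their standard deviation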
hcDAF12 conf: hcDAF-12 agonism, confirmation assay. shares compounds with hcDAF-12 act. HEK293 hcDAF-12 lit1-tk-luc reporter, luminescence; % of Δ7-dafachronic acid response. activation, % at 6.8 µM. 3,400 tested, 61% active;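 active = mean activation across triplicate tests above the threshold derived from the earlier primary screen, cut at about 5.5% in these data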;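 note: 0% = DMSO only wells and 100% = 3 µM Δ7-dafachronic acid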
An asterisk follows results filed as active. Compounds with a hit are over-represented: about 4.8% of the library has one in this group of screens.

For Nc1ncnc(Sc2ccccc2)c1[N+](=O)[O-] the results were DAX1 inh-1 -1, hgDAF12 agonist 0, ssDAF-12 act -1, SMARCA2 act 0, hcDAF-12 act -2 and DAX1 inh-2 -1.
`CCOC(=O)c1ccc(N2N=C(C)/C(=C/C=C/c3ccco3)C2=O)cc1` gave DAX1 inh-1 0, hgDAF12 agonist 1, ssDAF-12 act -1, SMARCA2 act 1, hcDAF-12 act 1 and DAX1 inh-2 0.
CCC(=O)NNc1ncnc2ccccc12 was read as DAX1 inh-1 1, hgDAF12 agonist -1, ssDAF-12 act 0, SMARCA2 act 1, hcDAF-12 act 6.9*, DAX1 inh-2 0, LXRb hcDAF ctr 0 and hcDAF12 conf 5.
Screening Cc1cc(C)nc(NC(=O)CSc2nc3ccccc3s2)n1 returned DAX1 inh-1 1, hgDAF12 agonist 10, ssDAF-12 act 2.1*, SMARCA2 act 6, hcDAF-12 act 7.7*, DAX1 inh-2 3, LXRb hcDAF ctr 1 and hcDAF12 conf 9.3*.
COc1ccc(-n2nnnc2C2c3ccccc3C(=O)N2C2CCN(Cc3ccccc3)CC2)cc1 (stereo not given) was read as hgDAF12 agonist -2, ssDAF-12 act -1, SMARCA2 act -4, hcDAF-12 act 1 and DAX1 inh-2 2.
Screening Cc1c(N=C2C=C(Br)C(=O)C(Br)=C2)c(=O)n(-c2ccccc2)n1C returned DAX1 inh-1 3, hgDAF12 agonist -4, ssDAF-12 act -2, SMARCA2 act -3, hcDAF-12 act -1 and DAX1 inh-2 0.
CNC(=O)CSc1ncnc2c1cnn2-c1ccccc1 was read as DAX1 inh-1 0, hgDAF12 agonist 3, ssDAF-12 act -1, SMARCA2 act 3, hcDAF-12 act 7.4*, DAX1 inh-2 0, LXRb hcDAF ctr 0 and hcDAF12 conf 3.
Screening C=C(C)C1Cc2cc3ccc(=O)oc3cc2O1 (stereo not given) returned DAX1 inh-1 1, hgDAF12 agonist 2, ssDAF-12 act -1, SMARCA2 act 3, hcDAF-12 act 0 and DAX1 inh-2 -1.
For CC(=O)c1ccc(N2CCN(C(=O)c3cc(-c4ccncc4)nc4ccc(Cl)cc34)CC2)cc1 the results were DAX1 inh-1 2, hgDAF12 agonist -1, ssDAF-12 act 0, SMARCA2 act -1, hcDAF-12 act 2 and DAX1 inh-2 -2.
Screening Cn1cccc1C(=O)C(=O)Nc1cccc(Cl)c1Cl returned DAX1 inh-1 1, hgDAF12 agonist 6, ssDAF-12 act 0, SMARCA2 act 4, hcDAF-12 act 6.6*, DAX1 inh-2 1, LXRb hcDAF ctr 1 and hcDAF12 conf 12*.
For CCOc1cccc(NC(=O)/C(C#N)=C\c2cn(CC(=O)O)c3ccccc23)c1 the results were DAX1 inh-1 -1, hgDAF12 agonist -1, ssDAF-12 act 0, SMARCA2 act 5, hcDAF-12 act 6.7*, DAX1 inh-2 0, LXRb hcDAF ctr 0 and hcDAF12 conf 4.
`COc1ccc2nc(-c3ccc(F)cc3)sc2c1` gave DAX1 inh-1 -2, hgDAF12 agonist 11*, ssDAF-12 act 1.0*, SMARCA2 act 4, hcDAF-12 act 9.3*, DAX1 inh-2 3, LXRb hcDAF ctr 1 and hcDAF12 conf 6.7*.
O=C(CSc1nc2ccccc2n1Cc1ccc(Cl)cc1)N/N=C/c1ccc(C(=O)O)cc1 was read as DAX1 inh-1 -1, hgDAF12 agonist -2, ssDAF-12 act -1, SMARCA2 act 0, hcDAF-12 act -2 and DAX1 inh-2 0.
COC(=O)c1ccc(NC(=O)CN2CCN(c3ccccn3)CC2)cc1 was read as DAX1 inh-1 -1, hgDAF12 agonist 0, ssDAF-12 act -1, SMARCA2 act -4, hcDAF-12 act -1 and DAX1 inh-2 -1.
